Assay results: PubChem BioAssay AID1159580 (chemical genetic matrix, 2015)
Where “and” joins values, the source holds several entries; their conditions need not be identical. Identical values can stand only once. In all, about 5,500 compounds went through this assay and about 2,000 (36%) were called active. Inconclusive results (about 18%) are left out. Cut-off read from the data, not from the text of the source: active = normalized growth mostly below about 0.91 (no sharp cut-off); inconclusive = no clear call, values can overlap the other calls; inactive = mostly above about 0.92. This is one part of the list.

Assay: chemical genetic growth profiling, strain panel (AID 1159580);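 note: tested at 20 µM; growth read once vehicle control cultures reached saturation at 30 °C; 1 = growth at the plate median or of vehicle wells; lower values mean less growth of the strain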
Details: growth OD

Measured: normalized growth

CS(=O)(=O)Nc1ccc([N+](=O)[O-])cc1Oc1ccccc1
inactive: S. cerevisiae deletion strains, locus YJR066W, strain TOR1, hits give low values 0.962 | S. cerevisiae deletion strains, locus YJR075W, strain HOC1, hits give low values 1 | S. cerevisiae deletion strains, locus YKL009W, strain mrt4, hits give low values 0.944 | S. cerevisiae deletion strains, locus YKL068W, hits give low values 0.988 | S. cerevisiae deletion strains, locus YKL085W, strain MDH1 (second series), hits give low values 0.99 | S. cerevisiae deletion strains, locus YKL085W, strain MDH1, hits give low values 0.99 | S. cerevisiae deletion strains, locus YKL160W, strain elf1, hits give low values 0.987 | S. cerevisiae deletion strains, locus YKL190W, strain CNB1, hits give low values 0.983 | S. cerevisiae deletion strains, locus YKR001C, strain vps1, hits give low values 0.938 | S. cerevisiae deletion strains, locus YKR026C, strain gcn3, hits give low values 0.987 | S. cerevisiae deletion strains, locus YKR091W, strain srl3, hits give low values 0.993 | S. cerevisiae deletion strains, locus YLL001W, strain dnm1, hits give low values 0.975 | S. cerevisiae deletion strains, locus YLL026W, hits give low values 0.993 | S. cerevisiae deletion strains, locus YLL041C, strain sdh2, hits give low values 0.995 | S. cerevisiae deletion strains, locus YLR027C, strain aat2, hits give low values 1 | S. cerevisiae deletion strains, locus YLR039C, strain RIC1, hits give low values 0.839 | S. cerevisiae deletion strains, locus YLR058C, strain SHM2, hits give low values 0.966 | S. cerevisiae deletion strains, locus YLR102C, strain apc9, hits give low values 0.984 | S. cerevisiae deletion strains, locus YLR113W, strain HOG1, hits give low values 1.03 | S. cerevisiae deletion strains, locus YLR221C, strain rsa3, hits give low values 0.994 | S. cerevisiae deletion strains, locus YLR258W, strain gsy2, hits give low values 0.988 | S. cerevisiae deletion strains, locus YLR262C, strain YPT6 (second series), hits give low values 0.889 | S. cerevisiae deletion strains, locus YLR262C, strain YPT6, hits give low values 0.75 | S. cerevisiae deletion strains, locus YLR268W, strain sec22, hits give low values 0.958 | S. cerevisiae deletion strains, locus YLR320W, strain mms22, hits give low values 0.994 | S. cerevisiae deletion strains, locus YLR330W, strain CHS5, hits give low values 0.993 | S. cerevisiae deletion strains, locus YLR342W, strain FKS1 (second series), hits give low values 1.08 | S. cerevisiae deletion strains, locus YLR342W, strain FKS1, hits give low values 0.997 | S. cerevisiae deletion strains, locus YLR357W, strain rsc2, hits give low values 0.986 | S. cerevisiae deletion strains, locus YLR370C, strain arc18, hits give low values 0.999 | S. cerevisiae deletion strains, locus YLR371W, strain rom2, hits give low values 0.984 | S. cerevisiae deletion strains, locus YLR384C, strain iki3, hits give low values 0.991 | S. cerevisiae deletion strains, locus YLR418C, strain cdc73, hits give low values 1.01 | S. cerevisiae deletion strains, locus YML016C, strain PPZ1, hits give low values 0.989 | S. cerevisiae deletion strains, locus YML032C, strain rad52, hits give low values 0.958 | S. cerevisiae deletion strains, locus YML120C, strain ndi1, hits give low values 0.993 | S. cerevisiae deletion strains, locus YML124C, strain tub3, hits give low values 0.982 | S. cerevisiae deletion strains, locus YMR058W, strain fet3, hits give low values 0.993 | S. cerevisiae deletion strains, locus YMR078C, strain ctf18, hits give low values 0.975 | S. cerevisiae deletion strains, locus YMR125W, strain sto1, hits give low values 0.984 | S. cerevisiae deletion strains, locus YMR129W, hits give low values 0.983 | S. cerevisiae deletion strains, locus YMR205C, strain PFK2, hits give low values 0.974 | S. cerevisiae deletion strains, locus YMR223W, strain ubp8, hits give low values 0.993 | S. cerevisiae deletion strains, locus YMR231W, strain pep5, hits give low values 1 | S. cerevisiae deletion strains, locus YMR307W, strain GAS1, hits give low values 1.05 and 0.989 | S. cerevisiae deletion strains, locus YNL067W, strain RPL9B, hits give low values 0.953 | S. cerevisiae deletion strains, locus YNL071W, strain lat1, hits give low values 1 | S. cerevisiae deletion strains, locus YNL128W, strain TEP1, hits give low values 0.981 and 0.986 | S. cerevisiae deletion strains, locus YNL175C, strain NOP13, hits give low values 0.995 | S. cerevisiae deletion strains, locus YNL183C, strain NPR1, hits give low values 0.943 | S. cerevisiae deletion strains, locus YNL197C, strain WHI3, hits give low values 0.99 | S. cerevisiae deletion strains, locus YNL209W, strain ssb2, hits give low values 0.994 | S. cerevisiae deletion strains, locus YNL224C, strain SQS1, hits give low values 1 | S. cerevisiae deletion strains, locus YNL233W, strain BNI4, hits give low values 0.927 | S. cerevisiae deletion strains, locus YNL248C, strain rpa49, hits give low values 1 | S. cerevisiae deletion strains, locus YNL250W, strain rad50, hits give low values 0.999 | S. cerevisiae deletion strains, locus YNL271C, strain bni1, hits give low values 0.972 | S. cerevisiae deletion strains, locus YNL298W, strain CLA4, hits give low values 0.966 | S. cerevisiae deletion strains, locus YNL307C, strain MCK1, hits give low values 0.966 | S. cerevisiae deletion strains, locus YNL322C, strain KRE1 (second series), hits give low values 0.994 | S. cerevisiae deletion strains, locus YNL322C, strain KRE1, hits give low values 0.986 and 1.01 | S. cerevisiae deletion strains, locus YNR049C, strain mso1, hits give low values 0.99 | S. cerevisiae deletion strains, locus YNR052C, strain pop2, hits give low values 0.976 | S. cerevisiae deletion strains, locus YOL006C, strain TOP1, hits give low values 0.841 | S. cerevisiae deletion strains, locus YOL012C, strain htz1 1.03 | S. cerevisiae deletion strains, locus YOL147C, strain pex11, hits give low values 0.98 | S. cerevisiae deletion strains, locus YOR001W, strain rrp6, hits give low values 0.99 | S. cerevisiae deletion strains, locus YOR061W, strain CKA2, hits give low values 0.964 | S. cerevisiae deletion strains, locus YOR069W, strain VPS5, hits give low values 0.994 | S. cerevisiae deletion strains, locus YOR070C, strain gyp1, hits give low values 0.986 | S. cerevisiae deletion strains, locus YOR080W, strain dia2, hits give low values 0.991 | S. cerevisiae deletion strains, locus YOR083W, strain WHI5 (second series), hits give low values 0.991 | S. cerevisiae deletion strains, locus YOR083W, strain WHI5, hits give low values 0.986 | S. cerevisiae deletion strains, locus YOR106W, strain vam3, hits give low values 1.01 | S. cerevisiae deletion strains, locus YOR136W, strain idh2, hits give low values 0.977 | S. cerevisiae deletion strains, locus YOR144C, strain elg1, hits give low values 0.981 | S. cerevisiae deletion strains, locus YOR184W, strain ser1, hits give low values 0.951 | S. cerevisiae deletion strains, locus YOR231W, strain MKK1, hits give low values 1.06 | S. cerevisiae deletion strains, locus YOR265W, strain rbl2, hits give low values 1.01 | S. cerevisiae deletion strains, locus YOR270C, strain vph1, hits give low values 0.97 | S. cerevisiae deletion strains, locus YOR290C, strain snf2, hits give low values 0.954 | S. cerevisiae deletion strains, locus YOR316C, strain cot1, hits give low values 0.961 | S. cerevisiae deletion strains, locus YPL051W, strain arl3, hits give low values 0.993 | S. cerevisiae deletion strains, locus YPL055C, strain LGE1, hits give low values 0.879 | S. cerevisiae deletion strains, locus YPL078C, strain atp4, hits give low values 0.994 | S. cerevisiae deletion strains, locus YPL106C, strain sse1, hits give low values 0.991 | S. cerevisiae deletion strains, locus YPL240C, strain hsp82, hits give low values 0.978 | S. cerevisiae deletion strains, locus YPL241C, strain CIN2, hits give low values 1.01 | S. cerevisiae deletion strains, locus YPL256C, strain CLN2, hits give low values 1.03 | S. cerevisiae deletion strains, locus YPR119W, strain clb2, hits give low values 0.973 | S. cerevisiae deletion strains, locus YPR141C, strain kar3, hits give low values 0.973 | S. cerevisiae deletion strains, locus YPR163C, strain tif3, hits give low values 0.988 | S. cerevisiae deletion strains, locus YPR167C, strain met16, hits give low values 0.986 | S. cerevisiae deletion strains, strain wtn01, hits give low values 0.968 | S. cerevisiae strains, strain wild type, hits give low values 0.978
